The list is not random: actives were taken first. Their share in the collection is about 1.5%.
TPT1 inh: C. albicans TPT1 enzyme inhibition. recombinant caTPT1, FP RNA substrate dephosphorylation. inhibition, % at 5 µM. 300,000 tested, 0.81% active. AID 1962;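 active = inhibition above the mean of all tested compounds plus 3 SD, set per screening campaign, cut at about 24% in these data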
CRFBP-R2 agonist: agonists of human CRF-binding protein/CRF-R2 receptor complex; HEK293 CRF-R2/CRF-BP, calcium dye fluorescence (FLIPR); percent of saturating CRF peptide response; 350,000 tested, 0.46% active; activation, % at 13.2 µM;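 active = activation of at least 50%, plus an integration ratio under a set limit after plate pattern correction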
IDE cell activ: boosts human insulin-degrading enzyme activity in HEK cells; FAbeta-B cleavage, fluorescence polarization; 0% vehicle, 100% cell-free pure enzyme wells; activation, % at 5.96 µM; 340,000 tested, 0.073% active; AID 493087;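 active = activation above the mean of all tested compounds plus 3 SD, set per screening campaign, cut at about 17% in these data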
Target sequence (P14735 whole entry, looked up): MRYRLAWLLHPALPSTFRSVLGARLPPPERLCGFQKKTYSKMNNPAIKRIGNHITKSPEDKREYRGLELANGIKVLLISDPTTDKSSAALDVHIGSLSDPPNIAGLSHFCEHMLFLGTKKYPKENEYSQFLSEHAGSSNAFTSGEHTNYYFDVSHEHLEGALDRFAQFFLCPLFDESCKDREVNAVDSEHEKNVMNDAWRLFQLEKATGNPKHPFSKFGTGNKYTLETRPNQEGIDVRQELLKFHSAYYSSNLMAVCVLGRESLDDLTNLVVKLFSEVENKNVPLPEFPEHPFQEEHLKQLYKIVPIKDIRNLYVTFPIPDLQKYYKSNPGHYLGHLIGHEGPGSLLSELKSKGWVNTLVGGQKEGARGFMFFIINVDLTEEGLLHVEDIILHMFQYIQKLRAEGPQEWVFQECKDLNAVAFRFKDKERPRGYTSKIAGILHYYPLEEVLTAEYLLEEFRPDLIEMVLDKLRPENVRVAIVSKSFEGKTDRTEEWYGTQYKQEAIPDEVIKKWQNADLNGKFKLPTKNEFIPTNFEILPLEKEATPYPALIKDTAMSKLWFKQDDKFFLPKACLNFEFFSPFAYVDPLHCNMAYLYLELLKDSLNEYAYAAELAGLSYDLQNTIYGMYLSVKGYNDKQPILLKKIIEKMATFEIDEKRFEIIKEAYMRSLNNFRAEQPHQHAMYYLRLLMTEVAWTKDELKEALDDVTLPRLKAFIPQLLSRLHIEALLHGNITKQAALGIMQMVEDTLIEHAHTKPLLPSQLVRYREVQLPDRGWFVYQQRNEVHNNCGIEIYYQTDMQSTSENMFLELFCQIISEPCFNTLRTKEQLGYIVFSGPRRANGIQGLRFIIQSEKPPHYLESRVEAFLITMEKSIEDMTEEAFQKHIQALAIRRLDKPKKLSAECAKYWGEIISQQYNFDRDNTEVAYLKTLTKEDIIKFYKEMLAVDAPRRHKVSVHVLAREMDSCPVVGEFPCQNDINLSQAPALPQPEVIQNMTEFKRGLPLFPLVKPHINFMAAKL
IDE cell inh: inhibitors of human insulin-degrading enzyme in cells; P14735; HEK cells, FAbetaB cleavage, fluorescence polarization; inhibition, % at 5.59 µM; 320,000 tested, 0.41% active; AID 434962;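 active = percent inhibition above the average of all tested compounds plus 3 SD, set per screening campaign, cut at about 16% in these data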;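 note: IDE supplied by intact live HEK cells; FP after avidin binding of uncleaved biotin substrate so inhibition keeps polarization high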
Cardiac RTF inh: cardiac RTF calcium desensitization; inhibition, % at 7.15 µM; IANBD-labeled cardiac RTF, Ca2+ fluorescence; 340,000 tested, 0.12% active; P19429+P45379;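 active = inhibition above the mean inhibition of all tested compounds plus 3 SD, cut at about 17% in these data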;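 note: assay run at fixed EC70 calcium of 1.6 mM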
cardiac RTF act: cardiac RTF calcium sensitization; IANBD-labeled TnC RTF fluorescence at EC20 calcium; 0% EC20 calcium, 100% full calcium; activation, % at 7.2 µM; AID 493008; 340,000 tested, 0.24% active; P19429+P45379;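 active = activation above the mean over all tested compounds plus 3 SD, cut at about 30% in these data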;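 note: rise in fluorescence read as greater calcium sensitivity of cardiac thin filaments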
IDE inh confirm: cellular human IDE inhibition, confirmation | shares compounds with IDE cell inh | HEK cells, FAbetaB cleavage, fluorescence polarization | inhibition, % at 5.59 µM | 1,200 tested, 51% active | AID 435028;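 active = mean inhibition across triplicate wells above the cutoff set by the earlier primary insulin-degrading enzyme screen, cut at about 16% in these data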
HEK cytotox: kills HEK cells in IDE inhibitor counter-screen; shares compounds with IDE cell inh; HEK293 cytotoxicity, ATP luminescence; inhibition, % at 5.59 µM; 1,200 tested, 28% active; in the data active = inhibition above about 22%
A number is an active result; i = inactive; nt = no result shown.

SMILES | TPT1 inh | CRFBP-R2 agonist | IDE cell activ | IDE cell inh | Cardiac RTF inh | cardiac RTF act | IDE inh confirm | HEK cytotox
COc1cc(C=NCC2OCCc3ccccc32)cc(OC)c1 (stereo not given) | i | i | i | i | i | i | nt | nt
COc1ccc2c(c1)CC/C(=C/c1ccco1)C2=O | i | i | i | 19.2 | i | i | i | i
COc1ccc2[nH]cc(CC(=O)O)c2c1 | i | i | i | i | i | i | nt | nt
CCOC(=O)N1CCN(c2ncnc3c2[nH]c2ccc(F)cc23)CC1 | i | i | i | 61.9 | i | i | 52.3 | 58.5
O=C(NC1CC1)c1cccc(NC(=O)c2cc(S(=O)(=O)N3CCOCC3)ccc2Cl)c1 | nt | i | i | nt | i | i | nt | nt
O=C(O)c1ccc(Nc2ncnc3c2cnn3Cc2ccccc2)cc1 | i | i | i | 17 | i | i | i | i
CCOc1ccc(NC(=O)c2ccccn2)cc1 | i | i | i | 17 | i | i | i | 27
N#Cc1ccccc1Cn1cc(/C=C/[N+](=O)[O-])c2ccccc21 | i | i | i | 16 | i | i | i | 85
Fc1ccc(-c2noc(-c3ccc4c(c3)CCO4)n2)cc1 | i | i | nt | i | nt | nt | nt | nt
COCCn1c(-c2ccco2)nc2nc3ccccc3nc21 | i | i | i | i | i | i | nt | nt
O=C(NNC1=Nc2cccc3cccc1c23)c1ccccc1Br | i | i | i | 16.4 | i | i | i | i
CCOC(=O)c1c(/N=C/C2C(=O)CCCC2=O)sc2c1CCCC2 | i | i | nt | i | nt | nt | nt | nt
C[C@@H]1C=C(C(=O)NCc2nc3ccccc3[nH]2)O[C@H](OCCCCO)C1 | i | i | i | 17 | i | i | i | i
OC(COCc1ccccc1F)CN1CCCCC1 (stereo not given) | i | i | i | i | i | i | nt | nt
COc1ccc2nc3sc(C(=O)NCCCN4CCc5ccccc5C4)cc3cc2c1 | i | i | i | 20 | i | i | i | i
S=c1[nH]nc(Nc2cccc(Cl)c2)s1 | i | i | i | 17 | i | i | i | i
COc1ccccc1NC(=O)CSc1nnc(Cc2cc(=O)[nH]c(=O)[nH]2)n1-c1ccccc1 | i | i | i | 19 | i | i | i | i
CCn1c(SCC(=O)Nc2nc(-c3ccc(C)cc3)cs2)nnc1-c1ccccc1 | i | i | i | 16 | i | i | i | i
COc1ccc(N2CCN(C(=O)COC(=O)COc3ccc(C#N)cc3)CC2)cc1 | i | i | i | i | i | i | nt | nt
ClC(Cl)(c1nnnn1-c1ccccc1)c1nnnn1-c1ccccc1 | i | i | i | 60 | i | i | i | 121
CC(=O)N1CC[n+]2c(-c3ccc(Cl)cc3)csc21 | i | i | i | 22 | i | i | i | i
CC(C)NC(=S)N(C)C1(c2ccccc2Cl)CCCCC1=O (stereo not given) | i | i | i | i | i | i | nt | nt
Fc1ccc2[nH]c3c(N4CCN(c5ccccc5)CC4)ncnc3c2c1 | i | i | i | 50.4 | i | i | 33.5 | 55.1
CCN1/C(=C/C=C/c2oc3ccc4ccccc4c3[n+]2CC)Oc2ccc3ccccc3c21 | i | 153 | nt | 82 | nt | nt | 133 | 112
COc1ccc(C(=O)N/N=C/c2ccc(N(C)c3ccccc3)cc2)cc1 | i | i | nt | i | nt | nt | nt | nt
SMILES | TPT1 inh | CRFBP-R2 agonist | IDE cell activ | IDE cell inh | Cardiac RTF inh | cardiac RTF act | IDE inh confirm | HEK cytotox
O=C1/C(=C/c2ccco2)Oc2c1ccc(O)c2CN1CCCCC1 | i | i | i | i | i | i | nt | nt
O=C(c1ccccc1)[C@@H]1[C@@H]2C(=O)N(c3ccc(F)cc3)C(=O)[C@@H]2C2CCCN21 (stereo not given in full) | i | i | i | i | i | i | nt | nt
Cc1ccc(S(=O)(=O)c2c(N)n(Cc3ccco3)c3nc4ccccc4nc23)cc1C | i | i | i | i | i | i | nt | nt
O=S1(=O)N=C(c2ccccc2)c2ccccc21 | i | i | i | i | i | i | nt | nt
CC(C)CNc1ncnc2c1cnn2Cc1ccccc1Cl | i | i | i | 17 | i | i | i | i
COc1ccccc1NC(=O)CCNS(=O)(=O)c1ccc2c(c1)CCN2C(C)=O | i | i | i | i | i | i | nt | nt
